Reference: PubChem BioAssay AID2284076 (EPA ToxCast)
Activity calls are given as the source filed them. How the source made its calls: active means hit-call score of the fitted dose curve at least 0.9, where 1 is the maximum; inactive means score below 0.9.

biological target: human EphA1 Receptor Tyrosine Kinase, EPHA1 (gene 2041) (UniProt P21709); assay: ERF_FR_ENZ_hEPHA1: Eurofins (ERF) Enzymatic Radiometric [Km ATP] KinaseProfiler LeadHunter Assay for human EphA1 Receptor Tyrosine Kinase
Method: ERF_FR_ENZ_hEPHA1 is a biochemical, single-readout assay that uses extracted gene-proteins in a cell-free assay. Measurements were taken 0.5 hour after chemical dosing in a 96-well plate. See EphA1 Human RTK Kinase Enzymatic HTRF Assay [Km ATP], Cerep.ERF_FR_ENZ_hEPHA1 is an assay component calculated from the ERF_FR_ENZ_hEPHA1 assay. It is designed to measure enzyme activity using a type of enzyme reporter as detected by fluorescence intensity with HTRF technology.Data from the assay component ERF_FR_ENZ_hEPHA1 was analyzed at the assay endpoint, ERF_FR_ENZ_hEPHA1, in the positive analysis fitting direction relative to DMSO as the negative control and baseline of activity. Using a type of enzyme reporter, loss-of-signal activity can be used to understand changes in enzymatic activity as they relate to gene EPHA1. To generalize the intended target to other relatable targets, this assay endpoint is annotated to the kinase intended target family, where the subfamily is receptor tyrosine kinase.
EphA1 (h) is incubated with 8 mM MOPS pH 7.0, 0.2 mM EDTA, 250 uM […], 10 mM MgAcetate and [gamma-33P]-ATP (specific activity and concentration as required). The reaction is initiated by the addition of the Mg/ATP mix. After incubation for 40 minutes at room temperature, the reaction is stopped by the addition of phosphoric acid to a concentration of 0.5%. […]

Sequence of human EphA1 Receptor Tyrosine Kinase, EPHA1 (gene 2041) (P21709 whole entry, looked up): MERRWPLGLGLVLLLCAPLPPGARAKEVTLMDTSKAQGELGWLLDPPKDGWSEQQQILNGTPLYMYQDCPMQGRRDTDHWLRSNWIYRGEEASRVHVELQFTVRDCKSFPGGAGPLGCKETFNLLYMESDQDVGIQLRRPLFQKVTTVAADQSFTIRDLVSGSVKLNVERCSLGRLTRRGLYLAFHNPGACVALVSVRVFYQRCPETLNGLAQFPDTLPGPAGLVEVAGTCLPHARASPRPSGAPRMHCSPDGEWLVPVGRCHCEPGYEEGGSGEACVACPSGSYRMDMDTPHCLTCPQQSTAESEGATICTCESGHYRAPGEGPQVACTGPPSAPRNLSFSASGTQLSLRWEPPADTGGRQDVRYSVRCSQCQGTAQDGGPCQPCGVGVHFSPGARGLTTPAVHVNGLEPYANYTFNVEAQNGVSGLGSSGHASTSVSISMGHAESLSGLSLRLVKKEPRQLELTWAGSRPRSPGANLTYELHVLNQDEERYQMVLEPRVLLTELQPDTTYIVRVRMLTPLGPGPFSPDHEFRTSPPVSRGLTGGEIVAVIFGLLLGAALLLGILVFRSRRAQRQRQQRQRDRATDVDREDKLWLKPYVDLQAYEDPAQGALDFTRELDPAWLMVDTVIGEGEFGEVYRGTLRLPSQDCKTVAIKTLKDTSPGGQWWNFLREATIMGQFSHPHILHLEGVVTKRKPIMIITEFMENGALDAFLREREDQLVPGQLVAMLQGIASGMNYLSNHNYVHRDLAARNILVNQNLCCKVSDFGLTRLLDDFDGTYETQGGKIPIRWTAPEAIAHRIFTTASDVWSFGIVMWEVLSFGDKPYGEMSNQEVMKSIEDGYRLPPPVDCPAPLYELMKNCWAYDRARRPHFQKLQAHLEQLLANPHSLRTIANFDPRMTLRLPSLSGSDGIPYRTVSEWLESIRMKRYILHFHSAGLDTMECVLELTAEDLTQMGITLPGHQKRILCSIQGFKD

Question: Which outcome does the source give for `O=C(/C=C/c1ccc(O)cc1)CC(=O)/C=C/c1ccc(O)cc1` here?
Answer: Its outcome is “inactive”.
